From PubChem BioAssay (EPA / NIEHS)
Results filed as inconclusive are left out. Calls of active or inactive are those of the source. Rule for the calls, unless noted: active = hit-call score of the fitted dose curve at least 0.9, where 1 is the maximum; inactive = score below 0.9.

Tests used:
[1] = molecular target: Oxysterols receptor LXR-alpha (Homo sapiens) (UniProt Q13133); experiment: ATG_LXRa_TRANS: Attagene TRANS-FACTORIAL HepG2 Assay for human Liver X Receptor alpha (LXRa) (AID 2282980; active = hit-call score of the fitted dose curve at least 0.9, where 1 is the maximum); conditions: HepG2 Attagene TRANS reporter, LXRa transactivation
Method in brief: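 Transient HepG2 transfectants, 24 h dosing, RT-PCR/CE mRNA reporter quantitation; gain-of-signal vs DMSO.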

[2] = ATG_M_32_TRANS: Attagene TRANS-FACTORIAL HepG2 Assay for M32 Transcription Factor (Internal Marker) (AID 2282984; active = hit-call score of the fitted dose curve at least 0.9, where 1 is the maximum;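 note: transcript level of a background control reporter unit measured by RT-PCR and capillary electrophoresis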); conditions: HepG2 Attagene TRANS M32 internal marker reporter
Method in brief: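 Read-out: fluorescent reporter cDNA fragments resolved by capillary electrophoresis after RT-PCR of total RNA. Transfected HepG2 cells were exposed to chemical for 24 h. Activity scored in the positive direction relative to DMSO.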

[3] = molecular target: Nuclear receptor subfamily 4 group A member 2 (Homo sapiens) (UniProt P43354); experiment: ATG_NURR1_TRANS: Attagene TRANS-FACTORIAL HepG2 Assay for human Nuclear Receptor Related Protein 1 (NURR1) (AID 2282985; active = hit-call score of the fitted dose curve at least 0.9, where 1 is the maximum); conditions: HepG2 Attagene TRANS reporter, mRNA readout
Method in brief: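 Read-out: reporter mRNA induction by RT-PCR plus capillary electrophoresis with fluorescence detection, after 24 h dosing of transfected HepG2 cells. Exogenous NR-Gal4 chimera activity drives GAL4-UAS reporter; activity fitted upward versus DMSO.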

[4] = molecular target: Transcriptional activator Myb (Homo sapiens) (UniProt P10242); experiment: ATG_Myb_CIS: Attagene CIS-FACTORIAL HepG2 Assay for human Myeloblastosis (Myb) Proto-Oncogene Transcription Factor (AID 2282986); conditions: HepG2 Attagene CIS-FACTORIAL Myb reporter transcription; actives raise or lower the signal
Method in brief: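 Fluorescence signals from capillary electrophoresis of RT-PCR-amplified reporter cDNA give the read-out. Cells: HepG2 transfected with multiple cis-regulated reporter units. Exposure lasts 24 hours; DMSO defines baseline for gain or loss of signal.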

[5] = molecular target: Nuclear respiratory factor 1 (Homo sapiens) (UniProt Q16656); experiment: ATG_NRF1_CIS: Attagene CIS-FACTORIAL HepG2 Assay for human Nuclear Respiratory Factor 1 (NRF1) Orphan Gene (AID 2282987); conditions: HepG2 NRF1 cis-element reporter, Attagene multiplex; actives raise or lower the signal
Method in brief: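 Transcriptional reporter readout, one component of a 52-endpoint multiplexed HepG2 panel. Exposure 24 h; mRNA detected via RT-PCR and fluorescent capillary electrophoresis; fitting in both directions against DMSO.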

[6] = ATG_NFI_CIS: Attagene CIS-FACTORIAL HepG2 Assay for human Nuclear Factor I (NFI) (AID 2282989); conditions: HepG2 cis-regulatory reporter, NFI response element transcription; actives raise or lower the signal
Method in brief: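 Transfected HepG2 liver cells, exposed 24 h, supplied total RNA for oligo(dT) reverse transcription and reporter-specific PCR. Labelled, HpaI-cut fragments were sized by capillary electrophoresis; DMSO set the baseline for bidirectional fitting.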

[7] = molecular target: Myc proto-oncogene protein (Homo sapiens) (UniProt P01106); experiment: ATG_Myc_CIS: Attagene CIS-FACTORIAL HepG2 Assay for human Myelocytomatosis (Myc) Proto-Oncogene Transcription Factor (AID 2282990); conditions: HepG2, Attagene cis-reporter transcription factor activity; actives raise or lower the signal
Method in brief: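 Transiently transfected HepG2 cells bearing cis-promoter reporter units for endogenous transcription factors; 24 h exposure. Reporter mRNA measured by RT-PCR, 6-FAM primer extension, HpaI cut and capillary electrophoresis; bidirectional fit relative to DMSO.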

[8] = ATG_NF_kB_CIS: Attagene CIS-FACTORIAL HepG2 Assay for human Nuclear Factor Kappa B (NF-kB) (AID 2282991); conditions: HepG2 Attagene cis-factorial NF-kB reporter mRNA; actives raise or lower the signal
Method in brief: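 HepG2, transient multi-reporter transfection, cis promoter elements (endogenous TFs). 24 h exposure. Total RNA → RT → PCR → 6-FAM label → HpaI → CE. Gain/loss vs DMSO.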

[9] = ATG_NRF2_ARE_CIS: Attagene CIS-FACTORIAL HepG2 Assay for human Nuclear Factor Erythroid 2 Related Factor 2 (NFR2) response to Antioxidant Response Elements (ARE) (AID 2282992); conditions: HepG2 Attagene ARE/NRF2 reporter, transcription factor activity; actives raise or lower the signal;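 for AC50: reporter mRNA level measured by RT-PCR and capillary electrophoresis fluorescence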
Method in brief: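 Using transiently transfected HepG2 cells exposed for 24 h, reporter mRNA levels were determined by RT-PCR with fluorescent primer extension and capillary electrophoresis, analysed for gain or loss of signal against DMSO.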

[10] = ATG_Oct_MLP_CIS: Attagene CIS-FACTORIAL HepG2 Assay for human Octamer-Binding Transcription Factor (Oct) (AID 2282993); conditions: HepG2 Attagene cis-factorial Oct reporter, mRNA; actives raise or lower the signal
Method in brief: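 Using HepG2 cells bearing transfected cis-reporter constructs, mRNA induction was read after 24 h by fluorescent RT-PCR and capillary electrophoresis, with DMSO defining baseline for gain- or loss-of-signal fits.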

[11] = molecular target: Cellular tumor antigen p53 (Homo sapiens) (UniProt P04637); experiment: ATG_p53_CIS: Attagene CIS-FACTORIAL HepG2 Assay for human p53 Transcription Factor (AID 2282994); conditions: HepG2 p53 cis-element reporter, Attagene mRNA; actives raise or lower the signal
Method in brief: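 In HepG2 cells, reporter transcription units under cis-regulatory promoters were transiently introduced. Following 24 h treatment, RNA was processed to labelled, digested cDNA fragments read by capillary electrophoresis; fitting was bidirectional versus DMSO.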

[12] = BSK_3C_TissueFactor: BioMAP Diversity Plus: 3C Assay for Tissue Factor Biomarker Activity (AID 2282997); conditions: BioMAP 3C HUVEC, tissue factor biomarker readout; actives raise or lower the signal
Method in brief: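 Cells used were primary human umbilical vein endothelial cells. They were dosed with chemical, and after 24 h Tissue Factor was quantified by ELISA. Curves were fitted bidirectionally with DMSO as baseline.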

[13] = BSK_3C_VCAM1: BioMAP Diversity Plus: 3C Assay for Vascular cell adhesion molecule 1 (VCAM1) Biomarker Activity (AID 2282999); conditions: BioMAP 3C HUVEC, VCAM1 ELISA, cytokine-stimulated; actives raise or lower the signal
Method in brief: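 HUVEC primary cells, 24 h compound exposure; VCAM-1 by ELISA; gain/loss of signal fitted bidirectionally vs DMSO baseline.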

[14] = molecular target: Oxysterols receptor LXR-beta (Homo sapiens) (UniProt P55055); experiment: ATG_LXRb_TRANS: Attagene TRANS-FACTORIAL HepG2 Assay for human Liver X Receptor beta (LXRb) (AID 2282981; active = hit-call score of the fitted dose curve at least 0.9, where 1 is the maximum); conditions: HepG2 Attagene TRANS GAL4-LXRb reporter, mRNA
Method in brief: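 Readout: fluorescent reporter mRNA fragments resolved by capillary electrophoresis after RT-PCR. System: transiently transfected human HepG2, exogenous LXRb-Gal4 chimera driving GAL4-UAS reporter, 24 h dosing. Activity fitted upward against DMSO baseline.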

[15] = molecular target: Hepatocyte nuclear factor 4-alpha (Homo sapiens) (UniProt P41235); experiment: ATG_HNF4a_TRANS: Attagene TRANS-FACTORIAL HepG2 Assay for human Hepatocyte Nuclear Factor 4 alpha (HNF4a) (AID 2282982; active = hit-call score of the fitted dose curve at least 0.9, where 1 is the maximum); conditions: HepG2 HNF4a transactivation reporter, mRNA readout
Method in brief: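 Transient MRTU transfection of HepG2, 24 h dosing. Readout: reporter mRNA via RT-PCR + capillary electrophoresis, fluorescence; activity fit upward relative to DMSO control.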

[16] = ATG_M_06_TRANS: Attagene TRANS-FACTORIAL HepG2 Assay for M06 Transcription Factor (Internal Marker) (AID 2282983; active = hit-call score of the fitted dose curve at least 0.9, where 1 is the maximum;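 note: reporter transcript level by RT-PCR then capillary electrophoresis fluorescence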); conditions: HepG2 Attagene TRANS M06 internal marker reporter
Method in brief: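 Human liver HepG2 cells bearing transiently transfected chimeric NR-GAL4 reporter units were treated with chemicals for 24 h. Total RNA was reverse-transcribed, reporter sequences amplified and labelled, then quantified by capillary electrophoresis. Activity was fitted upward relative to DMSO.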

Sequence of Cellular tumor antigen p53 (Homo sapiens) (P04637 whole entry, looked up, the tested form may be a part): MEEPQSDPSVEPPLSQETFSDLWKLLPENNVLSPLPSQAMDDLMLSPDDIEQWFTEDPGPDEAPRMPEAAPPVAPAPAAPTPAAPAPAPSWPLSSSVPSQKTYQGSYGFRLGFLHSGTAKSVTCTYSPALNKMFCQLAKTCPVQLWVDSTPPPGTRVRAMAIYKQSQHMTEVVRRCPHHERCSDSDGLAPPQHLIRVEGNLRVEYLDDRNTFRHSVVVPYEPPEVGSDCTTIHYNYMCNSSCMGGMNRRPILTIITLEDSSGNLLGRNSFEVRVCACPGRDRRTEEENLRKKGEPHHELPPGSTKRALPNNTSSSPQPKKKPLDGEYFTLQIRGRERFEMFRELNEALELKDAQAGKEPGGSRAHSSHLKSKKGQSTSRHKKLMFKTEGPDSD
Sequence of Oxysterols receptor LXR-beta (Homo sapiens) (P55055 whole entry, looked up, the tested form may be a part): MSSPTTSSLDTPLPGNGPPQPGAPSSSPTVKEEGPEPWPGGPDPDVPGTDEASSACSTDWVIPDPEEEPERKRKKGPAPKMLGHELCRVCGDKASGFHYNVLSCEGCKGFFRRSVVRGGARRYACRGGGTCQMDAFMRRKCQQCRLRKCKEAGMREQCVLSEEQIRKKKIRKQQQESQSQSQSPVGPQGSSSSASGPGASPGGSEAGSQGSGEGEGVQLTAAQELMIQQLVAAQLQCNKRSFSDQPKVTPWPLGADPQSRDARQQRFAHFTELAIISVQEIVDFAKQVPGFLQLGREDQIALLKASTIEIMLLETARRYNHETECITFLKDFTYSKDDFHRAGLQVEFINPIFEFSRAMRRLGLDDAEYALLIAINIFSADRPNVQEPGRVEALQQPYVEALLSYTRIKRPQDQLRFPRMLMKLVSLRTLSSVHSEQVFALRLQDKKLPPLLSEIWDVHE
Sequence of Nuclear receptor subfamily 4 group A member 2 (Homo sapiens) (P43354 whole entry, looked up, the tested form may be a part): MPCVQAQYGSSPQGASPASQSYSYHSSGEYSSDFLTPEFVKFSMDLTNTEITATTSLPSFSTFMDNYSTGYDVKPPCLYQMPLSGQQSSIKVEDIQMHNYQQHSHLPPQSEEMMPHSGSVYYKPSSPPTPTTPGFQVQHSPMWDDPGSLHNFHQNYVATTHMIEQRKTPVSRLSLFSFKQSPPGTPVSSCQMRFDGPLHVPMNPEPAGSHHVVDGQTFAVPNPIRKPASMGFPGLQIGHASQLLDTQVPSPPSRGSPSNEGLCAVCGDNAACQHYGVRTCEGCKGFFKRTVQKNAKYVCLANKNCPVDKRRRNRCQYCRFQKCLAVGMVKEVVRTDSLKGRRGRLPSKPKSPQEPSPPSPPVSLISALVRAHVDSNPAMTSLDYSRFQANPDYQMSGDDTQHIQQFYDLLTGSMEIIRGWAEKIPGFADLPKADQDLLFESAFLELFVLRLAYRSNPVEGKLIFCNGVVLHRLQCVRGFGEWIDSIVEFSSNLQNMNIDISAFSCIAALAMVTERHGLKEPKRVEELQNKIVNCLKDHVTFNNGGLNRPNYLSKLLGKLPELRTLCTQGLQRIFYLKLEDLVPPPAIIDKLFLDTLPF
Sequence of Nuclear respiratory factor 1 (Homo sapiens) (Q16656 whole entry, looked up): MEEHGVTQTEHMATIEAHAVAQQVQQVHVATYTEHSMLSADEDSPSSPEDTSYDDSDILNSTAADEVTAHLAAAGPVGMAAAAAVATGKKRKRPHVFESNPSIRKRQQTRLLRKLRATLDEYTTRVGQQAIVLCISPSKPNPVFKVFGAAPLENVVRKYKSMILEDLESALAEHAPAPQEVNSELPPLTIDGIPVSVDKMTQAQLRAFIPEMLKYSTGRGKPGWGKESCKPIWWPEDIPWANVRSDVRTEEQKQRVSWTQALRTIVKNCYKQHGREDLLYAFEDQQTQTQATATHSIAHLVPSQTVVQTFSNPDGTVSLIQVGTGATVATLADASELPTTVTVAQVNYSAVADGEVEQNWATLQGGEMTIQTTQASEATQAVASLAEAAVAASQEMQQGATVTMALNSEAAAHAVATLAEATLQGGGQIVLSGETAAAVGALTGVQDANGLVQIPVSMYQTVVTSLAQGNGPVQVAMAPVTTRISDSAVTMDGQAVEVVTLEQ
Sequence of Myc proto-oncogene protein (Homo sapiens) (P01106 whole entry, looked up): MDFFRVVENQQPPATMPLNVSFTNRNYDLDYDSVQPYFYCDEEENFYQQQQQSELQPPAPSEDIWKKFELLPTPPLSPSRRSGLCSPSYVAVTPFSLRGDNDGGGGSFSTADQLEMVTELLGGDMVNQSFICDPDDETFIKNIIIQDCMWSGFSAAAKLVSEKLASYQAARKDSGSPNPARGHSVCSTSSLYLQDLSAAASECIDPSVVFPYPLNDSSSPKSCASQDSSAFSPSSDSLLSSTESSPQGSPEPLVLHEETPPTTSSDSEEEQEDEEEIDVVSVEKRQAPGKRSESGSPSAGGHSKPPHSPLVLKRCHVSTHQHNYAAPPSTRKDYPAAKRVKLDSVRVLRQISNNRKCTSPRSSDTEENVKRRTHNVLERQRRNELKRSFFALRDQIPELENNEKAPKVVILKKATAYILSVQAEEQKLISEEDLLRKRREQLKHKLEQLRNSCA
Sequence of Transcriptional activator Myb (Homo sapiens) (P10242 whole entry, looked up): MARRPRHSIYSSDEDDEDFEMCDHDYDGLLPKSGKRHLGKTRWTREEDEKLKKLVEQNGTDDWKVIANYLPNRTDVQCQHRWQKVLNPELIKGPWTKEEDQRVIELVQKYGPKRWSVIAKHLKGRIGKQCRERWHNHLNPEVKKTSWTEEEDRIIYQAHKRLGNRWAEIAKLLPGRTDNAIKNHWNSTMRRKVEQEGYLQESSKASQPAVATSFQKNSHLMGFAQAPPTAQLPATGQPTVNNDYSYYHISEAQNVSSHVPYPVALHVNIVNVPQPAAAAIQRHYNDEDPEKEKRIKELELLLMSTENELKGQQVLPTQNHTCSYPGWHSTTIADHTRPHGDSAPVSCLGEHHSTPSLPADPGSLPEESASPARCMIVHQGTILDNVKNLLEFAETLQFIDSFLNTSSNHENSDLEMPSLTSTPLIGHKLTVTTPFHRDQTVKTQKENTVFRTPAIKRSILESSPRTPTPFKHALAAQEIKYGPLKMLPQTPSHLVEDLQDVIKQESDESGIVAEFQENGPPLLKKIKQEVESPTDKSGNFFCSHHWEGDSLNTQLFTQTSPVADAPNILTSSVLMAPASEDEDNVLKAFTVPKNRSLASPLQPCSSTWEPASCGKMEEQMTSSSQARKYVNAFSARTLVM
Sequence of Hepatocyte nuclear factor 4-alpha (Homo sapiens) (P41235 whole entry, looked up): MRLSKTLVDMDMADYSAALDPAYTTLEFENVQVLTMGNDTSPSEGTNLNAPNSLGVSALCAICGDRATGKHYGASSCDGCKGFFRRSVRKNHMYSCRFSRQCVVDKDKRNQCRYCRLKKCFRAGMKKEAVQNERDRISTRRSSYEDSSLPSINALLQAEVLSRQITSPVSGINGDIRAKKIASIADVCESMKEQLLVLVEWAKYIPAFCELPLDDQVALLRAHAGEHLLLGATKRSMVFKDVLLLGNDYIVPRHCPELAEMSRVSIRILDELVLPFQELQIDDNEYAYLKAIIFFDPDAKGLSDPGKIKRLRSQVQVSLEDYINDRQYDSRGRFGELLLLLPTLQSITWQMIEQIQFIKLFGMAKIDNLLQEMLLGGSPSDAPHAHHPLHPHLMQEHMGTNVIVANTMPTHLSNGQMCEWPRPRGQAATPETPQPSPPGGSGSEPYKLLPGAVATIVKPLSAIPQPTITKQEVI
Sequence of Oxysterols receptor LXR-alpha (Homo sapiens) (Q13133 whole entry, looked up): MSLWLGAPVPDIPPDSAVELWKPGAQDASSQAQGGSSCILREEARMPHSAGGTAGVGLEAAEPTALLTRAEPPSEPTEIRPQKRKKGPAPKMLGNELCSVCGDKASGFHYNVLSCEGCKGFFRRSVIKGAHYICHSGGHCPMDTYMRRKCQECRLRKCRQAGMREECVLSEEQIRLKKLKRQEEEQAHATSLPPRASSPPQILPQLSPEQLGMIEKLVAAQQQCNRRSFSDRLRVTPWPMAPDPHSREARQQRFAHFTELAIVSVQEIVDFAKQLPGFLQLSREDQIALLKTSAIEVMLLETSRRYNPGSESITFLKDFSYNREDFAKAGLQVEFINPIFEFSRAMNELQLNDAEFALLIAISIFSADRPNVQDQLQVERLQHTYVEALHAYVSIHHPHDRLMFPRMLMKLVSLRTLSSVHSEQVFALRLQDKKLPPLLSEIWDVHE

SMILES	outcome [1]	outcome [2]	outcome [3]	outcome [4]	outcome [5]	outcome [6]	outcome [7]	outcome [8]	AC50 [9]	outcome [10]	outcome [11]	outcome [12]	outcome [13]	outcome [14]	outcome [15]	outcome [16]	outcome [9]	AC50 [8]	AC50 [11]
CCOC(=O)C=Cc1ccccc1	inactive	inactive	inactive	inactive	inactive	inactive	inactive	inactive	42.3 µM (active)	inactive	inactive	inactive	inactive						
c1ccc(Cc2ccccc2)cc1		inactive	inactive	inactive	inactive	inactive	inactive	inactive		inactive	inactive			inactive	inactive	inactive	inactive		
CC(C)CCCC(C)(C)O	inactive	inactive		inactive		inactive	inactive	inactive			inactive	inactive	inactive				inactive		
COc1ccc(C(C)=O)cc1			inactive	inactive	inactive	inactive	inactive			inactive	inactive			inactive			inactive		
CC(=O)Nc1cc(S(=O)(=O)O)cc2cc(S(=O)(=O)O)c(N=Nc3ccccc3)c(O)c12		inactive		inactive	inactive	inactive	inactive	inactive		inactive	inactive			inactive		inactive	inactive		
CC1(C)CC(N)CC(C)(CN)C1 (stereo unspecified)		inactive	inactive	inactive	inactive	inactive	inactive	inactive		inactive	inactive			inactive	inactive	inactive	inactive		
CC(=O)Oc1c(C)c(C)c2c(c1C)CC[C@@](C)(CCC[C@H](C)CCC[C@H](C)CCCC(C)C)O2		inactive	inactive	inactive		inactive	inactive			inactive				inactive	inactive		inactive		
CCOC(=O)CCCCCCCCC(=O)OCC		inactive	inactive	inactive	inactive	inactive	inactive	inactive		inactive	inactive	inactive	inactive	inactive	inactive	inactive	inactive		
NNC(=O)OCc1ccccc1		inactive	inactive	inactive		inactive	inactive	inactive		inactive					inactive	inactive	inactive		
CC1=CC[C@@H]2C[C@H]1C2(C)C			inactive	inactive	inactive	inactive	inactive	inactive		inactive				inactive			inactive		
CCCCCc1cccc(=O)o1		inactive		inactive		inactive	inactive	inactive	41.5 µM (active)	inactive	inactive			inactive					
CC(=O)c1cccnc1		inactive		inactive	inactive	inactive	inactive	inactive		inactive	inactive			inactive			inactive		
CCCCCCCOC(C)=O		inactive	inactive	inactive	inactive	inactive	inactive			inactive	inactive					inactive	inactive		
CCCCCCCCCOS(=O)(=O)O				inactive		inactive	inactive			inactive	inactive				inactive	inactive	inactive		
C=C(C)C(=O)OCCN(C)C			inactive	inactive	inactive	inactive	inactive			inactive	inactive				inactive		inactive		
CC/C=C\CCCCO		inactive	inactive	inactive	inactive	inactive	inactive	inactive		inactive	inactive				inactive		inactive		
O=S(=O)(O)C(F)(F)C(F)(F)OC(F)(F)C(F)(F)F												inactive	inactive						
C=CCOC(=O)/C=C\C(=O)OCC=C		inactive	inactive	inactive	inactive	inactive	inactive		6.75 µM (active)						inactive			15.8 µM (active)	156 µM (active)
